Our source for the composite z-score and z-score values is PubChem BioAssay.

Active and inactive are the calls of the source.

Test [1] in a line: small molecules captured by biotinylated probe aFSTL3 – biochemical, small-molecule microarray, fluorescence 635/667, stem cell growth factor project, primary screen (AID 1064).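 Also: measures binding of the biotinylated anti-FSTL3 antibody to printed compounds.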 Conditions: higher = more signal.
A short description of test [2]: binders from COS7 lysate, DM2A8 probe, primary screen, torsin A project, cell lysate, small-molecule microarray, fluorescence 635/667 (AID 1065). The following applies: higher = more signal, COS7 lysate expressing mutant human TOR1A.
The nature of test [3]: small molecules captured by biotinylated probe aFGF2 – biochemical, small-molecule microarray, fluorescence 635/667, stem cell growth factor project, primary screen (AID 1067).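 Also: measures binding of biotinylated aFGF2 protein to printed compounds on slides; z-score merges feature fluorescence and signal-to-noise across triplicate slides.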 The following applies: higher = more signal.
Test [4] is described as follows: small molecules captured by biotinylated probe aFGF10 – biochemical, small-molecule microarray, fluorescence 635/667, stem cell growth factor project, primary screen (AID 1071).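 Also: score merges 667 nm spot intensity and signal to noise from triplicate slides.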 The following applies: higher = more signal.
For test [5], the target named is Neurogenic locus notch homolog protein 2 (Homo sapiens) (UniProt Q04721). Put plainly: small molecules binding Notch2 protein – biochemical, small-molecule microarray, 635 nm fluorescence, stem cell growth factors, primary screen (AID 1073). The following applies: higher = more signal.
In test [6] the target is Pro-neuregulin-1, membrane-bound isoform (Homo sapiens) (UniProt Q02297). Nature of the test: small molecules binding neuregulin-1 protein – biochemical, small-molecule microarray, fluorescence 635/667, psychiatric disease protein project, primary screen (AID 1075).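 Also: score combines 667 nm spot fluorescence with signal to noise.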 The following applies: NRG1 binding, 635 nm fluorescence, higher = more signal.
Chain of Pro-neuregulin-1, membrane-bound isoform (Homo sapiens) (Q02297 whole entry, looked up, the tested form may be a part, canonical isoform): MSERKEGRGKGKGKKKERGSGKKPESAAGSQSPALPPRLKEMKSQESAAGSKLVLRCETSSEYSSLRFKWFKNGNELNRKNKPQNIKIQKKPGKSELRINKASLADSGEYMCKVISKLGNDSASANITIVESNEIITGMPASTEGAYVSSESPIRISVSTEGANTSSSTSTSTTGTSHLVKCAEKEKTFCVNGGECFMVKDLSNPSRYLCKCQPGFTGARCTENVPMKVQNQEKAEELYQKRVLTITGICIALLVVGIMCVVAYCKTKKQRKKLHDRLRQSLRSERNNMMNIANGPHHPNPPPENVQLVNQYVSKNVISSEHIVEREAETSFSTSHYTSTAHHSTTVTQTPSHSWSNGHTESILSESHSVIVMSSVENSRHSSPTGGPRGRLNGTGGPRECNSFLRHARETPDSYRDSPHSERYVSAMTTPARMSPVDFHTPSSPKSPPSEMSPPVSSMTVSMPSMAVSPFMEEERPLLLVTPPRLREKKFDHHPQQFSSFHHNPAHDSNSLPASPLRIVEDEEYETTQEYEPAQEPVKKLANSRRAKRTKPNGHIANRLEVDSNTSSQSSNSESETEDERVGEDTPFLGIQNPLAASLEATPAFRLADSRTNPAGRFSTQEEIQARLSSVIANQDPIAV
Test [7] relates to Neuregulin-1 EGF-like domain. Nature of the test: small molecules binding NRG1 EGF domain – biochemical, small-molecule microarray, 635 nm fluorescence, primary screen (AID 1081).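 Also: binding of the protein to compounds printed on small-molecule microarray slides.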 Conditions: higher = more signal.
Test [8] in a line: FRG1 expression reporter modulators in myotubes – cell-based, C2C12 myotubes, firefly/Renilla luciferase, luminescence, FRG1 inhibition for FSHD, primary screen (AID 1084). Conditions: FRG1 promoter luciferase, higher = more signal, called active from +8 up or from −8 down.
Test [9] in a line: small molecules captured by biotinylated probe aFST – biochemical, small-molecule microarray, fluorescence 635/667, stem cell growth factor project, primary screen (AID 1086).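 Also: score merges 667 nm fluorescence with signal-to-noise of each printed compound spot.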 Conditions: higher = more signal.
A short description of test [10]: binders of probe aHhip on microarray, primary screen, stem cell growth factor project, biochemical, small-molecule microarray, fluorescence 635/667 (AID 1087).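 Also: score merges spot fluorescence at 667nm with spot signal to noise ratio.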 Conditions: higher = more signal.
Test [11] deals with PRMT1 (protein arginine N-methyltransferase 1). Nature of the test: small molecules binding arginine methyltransferase PRMT1 – biochemical, small-molecule microarray, 635 nm fluorescence, primary screen (AID 1088).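 Also: binding of Prmt1 protein to compounds spotted on small-molecule microarray slides.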 Conditions: higher = more signal.
Test [12] in a line: growth effects on S. cerevisiae YJM789 – YJM789 clinical isolate, OD600, 24 h, basal, primary screen (AID 1089).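 Also: growth of clinical yeast isolate S. cerevisiae YJM 789 seeded 1000 cells per well; test concentration not given here.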 Conditions: higher = more signal, called active from +8 up or from −8 down.
A short description of test [13]: S. pombe growth modifiers, basal conditions – strain 972, OD600, 24 h, no modulator, primary screen (AID 1090).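 Also: basal condition with compound alone and no growth modifier present; test concentration not given here.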 Conditions: S. pombe 972 growth, higher = more signal, called active from +8 up or from −8 down.
A short description of test [14]: budding yeast growth modifiers under rapamycin – strain BY4716, OD600, 96 h, primary screen (AID 1091). Also: test concentration not given here. Conditions: S. cerevisiae BY4716 + rapamycin, higher = more signal, called active from +8 up or from −8 down.
Test [15] deals with Torsin-1A-interacting protein 2 (Homo sapiens) (UniProt Q8NFQ8). Put plainly: small molecules binding lysate-expressed LULL1 – cell lysate, human LULL1 lysate, 635/667 nm fluorescence, primary screen (AID 1092).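 Also: probe is lysate of COS7 cells overexpressing human LULL1; score merges per-feature 667 nm fluorescence with signal-to-noise.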 Conditions: small-molecule microarray, hLULL1 lysate binding, 635 nm fluorescence; higher = more signal.
Chain of Torsin-1A-interacting protein 2 (Homo sapiens) (Q8NFQ8 whole entry, looked up): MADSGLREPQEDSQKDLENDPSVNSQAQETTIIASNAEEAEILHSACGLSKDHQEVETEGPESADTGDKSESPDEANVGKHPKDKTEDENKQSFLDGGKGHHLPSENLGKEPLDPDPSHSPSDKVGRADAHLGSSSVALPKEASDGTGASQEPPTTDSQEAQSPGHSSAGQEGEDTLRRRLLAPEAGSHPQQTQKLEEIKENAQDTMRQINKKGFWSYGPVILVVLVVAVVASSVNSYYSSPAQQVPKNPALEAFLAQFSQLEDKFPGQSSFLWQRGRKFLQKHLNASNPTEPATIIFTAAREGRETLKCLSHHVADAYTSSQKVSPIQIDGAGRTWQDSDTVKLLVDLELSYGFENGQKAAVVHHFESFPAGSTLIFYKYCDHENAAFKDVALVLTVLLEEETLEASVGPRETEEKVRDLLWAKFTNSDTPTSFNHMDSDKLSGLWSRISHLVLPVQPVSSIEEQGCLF
The nature of test [16]: optical density change of DRC41 E. coli – strain DRC41, OD650, 24 h, E. coli filamentation project, primary screen (AID 1093).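 Also: MC1000 strain lacking acrAB efflux and sulA so SOS filamentation is blocked; test concentration not given here.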 Conditions: E. coli DRC41 growth, higher = more signal, called active from +8 up or from −8 down.
The nature of test [17]: probe aLefty2 binding to arrayed compounds – biochemical, biotinylated probe, 635/667 nm fluorescence, primary screen (AID 1094).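 Also: score merges spot fluorescence near 667 nm with spot signal-to-noise ratio.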 The following applies: small-molecule microarray, higher = more signal.
The test system of test [18] is Noggin (protein binding on small-molecule microarray). Put plainly: small molecules binding Noggin protein – biochemical, 635/667 nm fluorescence, primary screen (AID 1095).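 Also: score merges 667 nm feature fluorescence with signal to noise over triplicate slides.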 Conditions: 635 nm fluorescence, higher = more signal.
The target of test [19] is Neurogenic locus notch homolog protein 3 (Homo sapiens) (UniProt Q9UM47). Put plainly: small molecules binding NOTCH3 protein – biochemical, 635/667 nm fluorescence, primary screen (AID 1096). Conditions: small-molecule microarray, 635 nm fluorescence, higher = more signal.
Chain of Neurogenic locus notch homolog protein 3 (Homo sapiens) (Q9UM47 whole entry, looked up): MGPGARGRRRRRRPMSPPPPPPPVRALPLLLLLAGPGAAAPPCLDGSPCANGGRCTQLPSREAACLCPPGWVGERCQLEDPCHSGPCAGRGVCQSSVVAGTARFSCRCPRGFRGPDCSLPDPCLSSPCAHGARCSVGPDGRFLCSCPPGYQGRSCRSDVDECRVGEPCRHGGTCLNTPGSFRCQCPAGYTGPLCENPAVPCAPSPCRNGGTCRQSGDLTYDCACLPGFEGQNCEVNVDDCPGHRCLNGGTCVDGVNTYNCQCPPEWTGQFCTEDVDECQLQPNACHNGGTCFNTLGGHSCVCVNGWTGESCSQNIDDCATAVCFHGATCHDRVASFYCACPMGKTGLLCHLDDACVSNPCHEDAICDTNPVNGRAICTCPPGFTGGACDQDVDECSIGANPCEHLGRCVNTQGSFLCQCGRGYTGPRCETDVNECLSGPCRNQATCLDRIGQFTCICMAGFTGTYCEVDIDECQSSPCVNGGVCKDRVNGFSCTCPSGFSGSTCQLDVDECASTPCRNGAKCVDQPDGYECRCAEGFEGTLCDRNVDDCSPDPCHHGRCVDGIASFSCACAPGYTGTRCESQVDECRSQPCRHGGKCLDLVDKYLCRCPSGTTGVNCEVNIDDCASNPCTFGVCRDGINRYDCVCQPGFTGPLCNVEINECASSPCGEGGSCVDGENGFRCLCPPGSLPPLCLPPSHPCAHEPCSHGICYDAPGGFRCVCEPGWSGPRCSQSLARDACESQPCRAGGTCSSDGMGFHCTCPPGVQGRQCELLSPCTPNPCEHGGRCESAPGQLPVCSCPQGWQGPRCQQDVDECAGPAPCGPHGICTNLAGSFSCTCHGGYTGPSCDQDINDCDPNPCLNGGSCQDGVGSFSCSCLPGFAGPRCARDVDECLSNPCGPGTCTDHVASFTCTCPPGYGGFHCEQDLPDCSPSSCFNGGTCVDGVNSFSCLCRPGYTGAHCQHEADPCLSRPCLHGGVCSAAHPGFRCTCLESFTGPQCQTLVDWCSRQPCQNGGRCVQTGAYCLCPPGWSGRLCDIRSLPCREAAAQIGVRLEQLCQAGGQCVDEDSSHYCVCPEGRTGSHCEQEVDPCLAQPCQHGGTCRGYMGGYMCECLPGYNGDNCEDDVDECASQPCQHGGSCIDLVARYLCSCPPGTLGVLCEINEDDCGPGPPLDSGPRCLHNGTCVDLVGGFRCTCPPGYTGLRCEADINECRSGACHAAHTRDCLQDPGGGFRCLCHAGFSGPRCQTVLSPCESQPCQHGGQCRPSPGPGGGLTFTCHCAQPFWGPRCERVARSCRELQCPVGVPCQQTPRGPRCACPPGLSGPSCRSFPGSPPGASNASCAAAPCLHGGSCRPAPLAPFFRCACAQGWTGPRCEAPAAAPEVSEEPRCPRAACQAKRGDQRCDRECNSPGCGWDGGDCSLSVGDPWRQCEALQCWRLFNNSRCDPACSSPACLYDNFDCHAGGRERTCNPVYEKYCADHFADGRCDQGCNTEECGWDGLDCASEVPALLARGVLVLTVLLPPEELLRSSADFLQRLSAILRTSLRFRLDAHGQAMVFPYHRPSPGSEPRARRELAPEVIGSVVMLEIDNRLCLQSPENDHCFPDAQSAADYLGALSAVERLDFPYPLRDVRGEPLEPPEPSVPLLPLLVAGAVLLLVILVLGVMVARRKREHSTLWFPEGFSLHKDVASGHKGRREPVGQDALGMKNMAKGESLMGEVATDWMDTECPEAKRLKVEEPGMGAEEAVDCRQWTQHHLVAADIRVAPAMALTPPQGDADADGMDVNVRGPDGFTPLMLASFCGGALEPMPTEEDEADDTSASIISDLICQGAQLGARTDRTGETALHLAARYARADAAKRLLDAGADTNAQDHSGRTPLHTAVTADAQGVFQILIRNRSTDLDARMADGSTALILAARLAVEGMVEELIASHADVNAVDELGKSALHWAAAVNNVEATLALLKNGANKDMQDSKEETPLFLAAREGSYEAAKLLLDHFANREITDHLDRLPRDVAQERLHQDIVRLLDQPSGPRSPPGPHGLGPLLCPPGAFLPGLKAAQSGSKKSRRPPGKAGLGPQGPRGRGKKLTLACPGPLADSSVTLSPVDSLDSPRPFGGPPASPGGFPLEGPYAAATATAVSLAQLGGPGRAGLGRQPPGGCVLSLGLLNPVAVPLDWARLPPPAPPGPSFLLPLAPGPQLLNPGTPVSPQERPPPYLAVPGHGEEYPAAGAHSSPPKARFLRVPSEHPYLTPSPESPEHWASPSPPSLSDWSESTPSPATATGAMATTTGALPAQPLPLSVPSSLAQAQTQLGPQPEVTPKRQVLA
Test [20] in a line: probe aEGFR binding to arrayed compounds – biochemical, biotinylated probe, 635/667 nm fluorescence, primary screen (AID 1097).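 Also: probe is a biotinylated anti-EGFR antibody binding compounds printed on slides; score combines fluorescence near 667 nm and signal to noise of each spot.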 Conditions: small-molecule microarray, higher = more signal.

In the case of `COc1cc(O)c(C(=O)C=Cc2ccc3c(c2)OCO3)c(OC)c1`, the composite z-score is -0.132 in test [1]; 0.0414 in [2]; 0.0198 in [3]; 0.2 in [4]; -0.877 in test [5]; -0.288 in test [6]. The composite z-score in test [7] is -0.927; in [9], -0.155; in test [10], 0.0238; in [11] it was -0.825; in test [15], -0.862; in test [17], -0.127. The composite z-score in [18] was 0.257; in [19], 0.124; in [20] it was -0.113. Besides, the z-score in [8] is -0.984 (inactive); in test [12], 1.11 (inactive); in [13], 0.561 (inactive); in test [14], 2.26 (inactive); in test [16] it was 0.75 (inactive).

In the case of `CCc1cc2c(nc1CC)CCN(CCC(C)=NO[C@H](C)c1cn([C@@H]3COC[C@H]3O)nn1)C2`, the composite z-score in [1] is -0.141; in test [2], -0.0699; in test [3], -0.0015; in test [4], 0.0444; in test [5], 0.199; in [6], -0.174. The composite z-score in test [7] is -0.365; in test [9], 0.224; in test [10], -0.0994; in test [11], -0.104; in test [15] it was -0.179; in test [17], -0.0936. In addition, the composite z-score was 0.0613 in [18], 0.551 in [19] and 0.0004 in test [20]. Further, the z-score is -0.0345 (inactive) in test [8]; 0.485 (inactive) in test [12]; 0.308 (inactive) in [13]; 0.668 (inactive) in test [14]; -0.216 (inactive) in test [16].

Regarding `CC(CCN1CCCCc2nc(C)c(C)cc21)=NOC[C@@H](O)COCc1ccco1`, the composite z-score in test [1] is -0.471; in test [2] it was 2.6; in test [3] it was -0.242; in test [4], 0.0106; in [5] it was 0.296; in [6] it was -1.03. Moreover, the composite z-score was 0.298 in test [7]; 0.193 in test [9]; 0.259 in test [10]; 1.3 in test [11]; -0.58 in [15]; -0.0042 in test [17]. Besides, the composite z-score in test [18] came to 1.21; in test [19], 0.876; in test [20] it was 0.592. The z-score is -0.0255 (inactive) in test [8]; -1.35 (inactive) in test [12]; 0.527 (inactive) in test [13]; -0.119 (inactive) in test [14]; 0.742 (inactive) in test [16].

As to `CC(C)=CCCC(C)=CCON=C1C[C@@H](O)[C@@H](O)[C@@H]2[C@@H]3C(=O)N(c4ccc(F)cc4F)C(=O)[C@@H]3CC[C@@H]12`, the composite z-score in test [1] is -0.245; in test [2], 0.87; in test [3], -0.116; in test [4] it was 0.546; in [5], -0.205; in [6], 0.895. The composite z-score in test [7] is 0.314; in test [9] it was 0.356; in test [10] it was 0.0505; in [11], 1.11; in [15] it was -0.0426; in test [17], 0.0054. Besides, the results for the composite z-score in test [18], in [19] and in test [20] were 0.888, 0.678 and -0.0381, respectively. Besides, the z-score in test [8] is 0.656 (inactive); in test [12] it was 0.918 (inactive); in [13] it was -2.43 (inactive); in test [14], -0.496 (inactive); in test [16], 1.34 (inactive).

On to `CCOC(=O)[C@H](Cc1ccccc1)NC(=O)CCC1CC(OC(=O)NCc2cccc3ccccc23)CC2(CCCC(COC(=O)NCc3ccccc3)O2)O1` (stereo not given in full), for which the composite z-score in test [1] was -0.356; in test [2], 0.0841; in [3], -0.21; in [4], 0.159; in test [5], 0.118; in test [6] it was 0.477. The composite z-score in [7] is 0.686; in [9], 0.0918; in [10] it was -0.303; in test [11], 1.04; in test [15] it was 0.728; in test [17] it was -0.0931. Also, the composite z-score in test [18] is 0.547; in test [19] it was 0.955; in [20] it was -0.142. Further, the z-score was 0.573 (inactive) in test [8]; -2.28 (inactive) in test [12]; -2.51 (inactive) in [13]; -0.414 (inactive) in test [14]; -1.42 (inactive) in test [16].
